CHX counter: Cycloheximide Counterscreen for Small Molecule Inhibitors of Shiga Toxin; cell reporter, cycloheximide protein synthesis inhibition counterscreen; max response, %; hit rate 12% among 300,000; AID 2314, 2010; in the data active = max response mostly above about 13%, no sharp cut-off; inactive = mostly below about 14%; note: read at 38.3 µM for the half of the compounds with a filed dose; 0% is about no effect
Pf growth 48h: Primary qHTS for delayed death inhibitors of the malarial parasite plastid, 48 hour incubation. Potency, µM (top dose mostly 28.7 µM), inactives show top-dose activity change, negative = inhibition, usual class: inhibitors. hit rate 5.9% among 310,000. P. falciparum luciferase growth in erythrocytes, 48 h; note: potency is the fitted concentration of half-maximal effect; % is set by controls: 0 for no effect and ±100 for the full control effect
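Growth was read as firefly luciferase luminescence after a 48 h, 37 C, 5% CO2 exposure of compounds to reporter-bearing P. falciparum cultures (0.1% parasitemia, 2% hematocrit final) in Albumax-supplemented RPMI 1640.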
NS1 function inh: qHTS Assay for Inhibitors of Influenza NS1 Protein Function. hit rate 0.4% among 270,000. Potency, µM (doses to about 46.1 µM), for the others: at the highest dose activity, positive = more growth; calls by dose curve; note: potency is the fitted concentration of half-maximal effect; actives are rising curves; nearly all actives have a fitted effect of over 50% in size
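Read-out: OD600 growth recovery of NS1-expressing budding yeast. Cells grown overnight at 30C in -URA glucose medium, washed, resuspended and diluted 1:100 in 2% galactose assay medium, pH 6.0. Same strain lacking NS1 served as positive control.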
Shiga inhibitor: A qHTS for Small Molecule Inhibitors of Shiga Toxin; inhibition, % at 38.7 µM; Vero cells, Shiga toxin protein synthesis inhibition reporter; hit rate 9.2% among 290,000; AID 2315, 2010; in the data active = inhibition mostly above about 28%, no sharp cut-off; inactive = mostly below about 43%; note: 0% is about no effect
Pf growth 96h: Primary qHTS for delayed death inhibitors of the malarial parasite plastid, 96 hour incubation | P. falciparum luciferase reporter growth, 96 h | Potency, µM (series often up to 28.7 µM), for the others: at the top dose activity change, negative = inhibition, most hits filed as inhibitors | hit rate 6.9% among 320,000 | AID 504834, 2011; note: potency is the fitted concentration of half-maximal effect; % is set by controls: 0 for no effect and ±100 for the full control effect
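Plates of compound plus infected erythrocytes (2% hematocrit, 0.05% parasitemia final) incubate 96 hours, 37 C, 5% CO2. Detection reagent added; reduced luminescence from the parasites' luciferase reporter flags inhibition.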
Sm TGR block: qHTS Assay for the Inhibitors of Schistosoma Mansoni Peroxiredoxins. Schistosoma mansoni thioredoxin glutathione reductase (TGR), Q962Y6. Potency, µM (titrated, usually from 114 µM), without a hit: at the highest dose activity change, negative = inhibition, actives largely listed as inhibitors. purified TGR, DTNB reduction, TNB absorbance 405 nm. hit rate 3% among 360,000; note: potency is the fitted concentration of half-maximal effect; % is set by controls: 0 for no effect and ±100 for the full control effect; nearly all actives have a fitted effect of over 60% in size
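First, TGR (20 nM dispensed) and NADPH were mixed with compound. Second, a 15 min room-temperature incubation followed. Third, further NADPH and then DTNB were added to start the reaction. Finally, TNB absorbance was monitored kinetically.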
An asterisk follows results filed as active; ? = inconclusive; . = not tested or not shown; [ ] = another dose, or the depositor's remark. Shown are actives, neighbours in structure and some others; about 21% of the full set was active somewhere. Unless noted, calls come from the whole dose curve; as a rule, active = well fitted curve in the direction sought with a large enough effect; inconclusive = small, poorly fitted or top-dose-only effect, or another doubt; inactive = no such curve, though single readings can be large; an effect the other way counts as inactive or inconclusive.

SMILES | CHX counter | Pf growth 48h | NS1 function inh | Shiga inhibitor | Pf growth 96h | Sm TGR block
Cc1ccc(Nc2nc3c(c(=O)[nH]2)CCCC3)cc1 | -3 | ? | 4% | 21 | ? | -22%
CC(=O)N1CC2(CC(=O)OC(C)C)CN(C(C)=O)CC(CC(=O)OC(C)C)(C1)C2=O | -4 | 4% | -11% | -6 | 12µM* | 5%
N#C/C(=C\c1ccc(Sc2ccc(Cl)cc2)o1)c1nc2ccccc2[nH]1 | 6 | 0.19µM* | -38% | 4 | -12% | -16%
COc1ccccc1C(=O)Nc1ccc(C(=O)N2CCCCC2)cc1 | 13* | -25% | -5% | -1 | 6% | 8%
O=C(CC1CCCCC1)NCc1nc(-c2ccccc2)no1 | -3 | 12% | -64% | 15 | 20% | 0%
Oc1cc(O)c2c(c1)O[C@H](c1ccc(O)c(O)c1)[C@@H](O)[C@@H]2c1c(O)cc(O)c2c1O[C@@H](c1ccc(O)c(O)c1)[C@H](O)C2 | . | . | -3% | . | . | .
COc1ccc(CNC(=O)C(OC(C)=O)c2ccccn2)cc1 (configuration not stated) | 8 | 29% | -11% | -12 | 15µM* | -1%
CNc1ccc(Br)cc(C(=O)/C=C/c2cccc(OC)c2)c1=O | 13* | ? | 16% | -35 | ? | 3.2µM*
COc1cccc(CN(C)C(=O)CN2C(=O)NC(c3ccccc3)(c3ccccc3)C2=O)c1 | . | 10µM* | . | . | 10µM* | -11%
OCCNCc1cc(Br)ccc1OCc1ccccc1 | -3 | -29% | -13% | -7 | -9% | 0%
Cc1ccc(COc2cccc(/C=N/NC(=O)c3nnn(-c4nonc4N)c3C)c2)cc1 | 15* | -2% | 7% | 39 | 18% | -18%
O=C(O)CCC(O)=C1S(=O)(=O)OCCOS1(=O)=O | . | . | -3% | . | . | .
CCOC(=O)c1cnc2nc(NCc3cccc(Br)c3)[nH]n2c1=O | . | . | . | . | . | -2%
Cc1cc(C)c(O)c(-c2cc(C(=O)NCc3ccccc3)[nH]n2)c1 | -3 | . | 6% | -16 | ? | -16%
Cc1nn(-c2ccccc2)c(N)c1C(c1ccc(C(C)C)cc1)c1c(C)nn(-c2ccccc2)c1N | -1 | 10µM* | 24% | 1 | 0% | -3%
CCN1CCN(c2ncc3c(n2)CCN(Cc2ccccc2C)C3)CC1 | . | . | . | . | . | -2%
CC(C)(C)c1ccc(OCCC(=O)Nc2cccc(S(=O)(=O)N3CCOCC3)c2)cc1 | 3 | ? | -7% | -9 | 78% | -3%
COc1ccccc1NS(=O)(=O)c1ccc(NC(=O)N2CCCCC2)cc1 | -3 | -6% | -3% | 1 | 18% | -7%
CCCc1cc(C(=O)Nc2ccc(F)cc2F)no1 | 58* | . | -12% | 74* | 9% | -3%
Cc1cccc2nc(-c3ccccn3)c(Nc3ccc(F)cc3)n12 | . | . | . | . | . | 6%
Cc1cccc2c1OCC/C2=N\NC(=O)COc1ccccc1 | 60* | 82% | 1% | 133* | 69% | 19%
CC(C)(C)c1ccc(C(=O)Nc2ccccc2NC(=O)c2ccco2)cc1 | 20* | ? | 0% | 29* | 2% | -7%
CCCCN(CC)CCCNC(=O)CCN1N=C(c2ccc(OC)cc2)CCC1=O | . | . | . | . | . | -12%
Cc1cc(=O)n(CC(=O)NC(C)c2ccccc2)c2c1c(C)nn2-c1cccc(F)c1 (configuration not stated) | . | . | . | . | . | -9%
Cc1nc(-c2ccc(Cl)cc2)sc1CCNC(=O)C(=O)Nc1ccc(F)cc1F | . | . | . | . | . | 17%
SMILES | CHX counter | Pf growth 48h | NS1 function inh | Shiga inhibitor | Pf growth 96h | Sm TGR block
CCOc1ccc(NC(=O)CCNC(=O)C2CCN(S(=O)(=O)c3ccccc3)CC2)cc1 | -2 | -13% | -3% | -4 | ? | ?
Cc1nc2ccc(NC(=O)c3ccc(F)c(S(=O)(=O)N4CCOCC4)c3)cc2s1 | 4 | 45% | -4% | 5 | 0% | -25%
COc1ccc(Cl)cc1S(=O)(=O)N1CCCC(C(=O)NCCc2ccccc2)C1 (configuration not stated) | 4 | 38% | -23% | 22 | 10µM* | -2%
CCCCn1c(N)c(N(CC(C)C)C(=O)c2cc(-c3ccco3)nc3ccccc23)c(=O)[nH]c1=O | . | ? | . | . | 13% | 22µM*
CCS(=O)(=O)NCCc1csc(-c2ccc(OC)c(OC)c2)n1 | 1 | 0% | -6% | -9 | 12% | 0%
CC(C)c1ccc(CNc2ccc(N3CCOCC3)cc2)cc1 | 20 | ? | 2% | 26 | ? | -11%
COC(=O)/C(=C\Nc1ccccc1N)c1ncc(C(F)(F)F)cc1Cl | 68* | . | -3% | 101* | -19% | -7%
O=C(c1ccc2ccccc2c1)N1CCN(c2ccc(O)cc2)CC1 | -2 | -10% | ? | -12 | ? | -25%
Cc1nnc(NC(=O)CSc2nccn2C)s1 | -1 | 33% | -4%[9.22 µM] | -5 | -7% | -5%
Cc1oc(-c2ccc(-c3ccccc3)cc2)nc1CN(CCO)C(C)C | 37* | 159% | -12% | 32 | ? | -23%
O=C(OCc1ccccc1)c1cccnc1 | . | ? | . | . | 15µM* | .
CN(C)c1cccc(C(=O)Nc2ccc3nc4n(c(=O)c3c2)CCCCC4)c1 | 24* | . | -14% | 53* | 15% | 2%
CCCn1c(=O)c2c(C(F)(F)F)cc(-c3ccco3)nc2n(CCC)c1=O | -5 | -10% | 4% | -4 | . | -14%
CC1=NCCN1S(=O)(=O)c1cc([N+](=O)[O-])ccc1Cl | -8 | 7% | -1% | -11 | ? | .
COc1ccccc1CNCC(=O)Nc1cc(S(=O)(=O)N2CCOCC2)ccc1Cl | . | ? | . | . | ? | -5%
CCc1ccc(C(=O)c2cn(CC(=O)Nc3ccc(OC)cc3OC)c3ccc(CC)cc3c2=O)cc1 | . | . | . | . | . | -6%
O=C(O)/C=C/C(=O)Nc1ccccc1-c1ccccc1 | 4 | -2% | 0% | -10 | 149% | 10µM*
O=C(Nc1cccc(C(=O)NC2CC2)c1)c1ccc(Cl)c(S(=O)(=O)N2CCOCC2)c1 | . | ? | . | . | 13µM* | -14%
CC(=O)Nc1ccc(S(=O)(=O)N2CCC(N3CCN(Cc4ccc(C)cc4)C(=O)C3=O)CC2)cc1 | . | . | . | . | . | 7%
Cc1ccc(NC(=O)CCc2nnc3n(C)c(=O)c4sccc4n23)cc1C | . | . | . | . | . | 10%
COc1ccc(-c2c(C)nn3c4c(cnc23)C(=O)CC(c2ccc(C)cc2)C4)cc1 (configuration not stated) | . | . | . | . | . | 0%
Cc1ccc(N(C(=O)Cc2c[nH]c3ccccc23)C(C(=O)NC2CCCCC2)c2ccco2)cc1 (configuration not stated) | -2 | 10µM* | 5% | 11 | ? | -2%
CCN(CC)c1cccc(OCC(=O)N2c3ccccc3CC2C)c1 (configuration not stated) | . | 9.3µM* | . | . | ? | -1%

Source: PubChem BioAssay (National Center for Advancing Translational Sciences (NCATS))
